Measurements as given in PubChem BioAssay (Tox21).
Results filed as inconclusive are left out. Active and inactive are the calls of the source. Unless noted, the call rests on the fitted dose curve; in most records, active means well fitted curve in the direction sought with a large enough effect in the repeat runs; inconclusive means weak or mixed curves; inactive means no such curve, though single readings can be large; an effect the other way counts as inactive or inconclusive.

Experiments:
[1] = biological target: Estrogen receptor beta (Homo sapiens) (UniProt Q92731); assay: qHTS assay to identify small molecule agonists of the estrogen receptor beta (ER-beta) signaling pathway (AID 1259377; active means well fitted activation curve with a large enough effect in the signal ratio in the repeat runs, not every such curve was filed as active; the % refers to the signal ratio)
Sequence of Estrogen receptor beta (Homo sapiens) (Q92731 whole entry, looked up): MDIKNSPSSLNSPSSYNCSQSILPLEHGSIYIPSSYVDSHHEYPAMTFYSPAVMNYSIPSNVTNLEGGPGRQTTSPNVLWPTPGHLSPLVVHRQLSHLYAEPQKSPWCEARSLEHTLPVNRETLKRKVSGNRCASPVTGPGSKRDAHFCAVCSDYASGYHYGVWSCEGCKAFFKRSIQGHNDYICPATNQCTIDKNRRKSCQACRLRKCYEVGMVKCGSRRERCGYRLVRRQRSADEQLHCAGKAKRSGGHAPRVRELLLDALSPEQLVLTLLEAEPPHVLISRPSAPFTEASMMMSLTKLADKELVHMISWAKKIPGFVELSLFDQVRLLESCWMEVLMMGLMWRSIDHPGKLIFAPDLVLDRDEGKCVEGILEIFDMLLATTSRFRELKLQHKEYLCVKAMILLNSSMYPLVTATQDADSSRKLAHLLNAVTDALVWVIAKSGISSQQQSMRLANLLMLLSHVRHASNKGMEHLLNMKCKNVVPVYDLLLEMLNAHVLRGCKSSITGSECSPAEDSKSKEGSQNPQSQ
Method in brief: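 Measured by fluorescence intensity from a B/G FRET beta-lactamase substrate (2 h, room temperature) in ER-beta-UAS-bla HEK293T cells treated with DMSO-dissolved compounds for 16 hr at 37C and 5% CO2.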

[2] = biological target: Estrogen receptor beta (Homo sapiens) (UniProt Q92731); assay: qHTS assay to identify small molecule antagonists of the estrogen receptor beta (ER-beta) signaling pathway (AID 1259378; active means well fitted inhibition curve with a large enough effect in the signal ratio in the repeat runs, not every such curve was filed as active; the % refers to the signal ratio)
Method in brief: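 Antagonist mode: compounds added to beta-lactamase reporter HEK293T ER-beta-UAS cells stimulated with E2 (1nM final), 16 hr at 37C. LiveBLAzer B/G FRET substrate, 2 hours room temperature, fluorescence read-out.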

[3] = qHTS assay to identify small molecule agonists of the androgen receptor (AR) signaling pathway in the presence of an antagonist - cell viability counter screen (AID 1259379); further: series mostly up to about 92 µM; nearly all actives have a fitted effect of over 25% in size
Method in brief: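 MDA-kb2 human breast carcinoma cells (stable MMTV-luciferase, AR/GR responsive) were seeded 3,000 cells/well, pre-incubated 5 hr at 37C without CO2, then given 3.0uM nilutamide and compounds at 15 concentrations for 16 hr. Viability was read by CellTiter-Fluor fluorescence.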

[4] = qHTS assay to identify small molecule agonists of the estrogen receptor beta (ER-beta) signaling pathway - cell viability counter screen (AID 1259380); further: nearly all actives have a fitted effect of over 30% in size
Method in brief: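 ER-beta-UAS-bla HEK293T cells in medium with 2% charcoal-stripped FBS were preincubated 6 hr at 37C, dosed with compound in DMSO for 16 hr, then after the bla read, CellTiter-Glo was added for 30 min at room temperature; luminescence recorded.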

[5] = qHTS assay to identify small molecule antagonists of the estrogen receptor beta (ER-beta) signaling pathway - cell viability counter screen (AID 1259382);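 further: HEK293T cells carrying ER-beta-UAS-bla reporter stimulated with estradiol; series mostly up to about 92 µM; nearly all actives have a fitted effect of over 55% in size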
Method in brief: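 ER-beta-UAS-bla HEK293T cells (2,000/well, 2% charcoal-stripped FBS) were pre-incubated 6 hr at 37C, then given compound plus 1nM final 17-beta-estradiol for 16 hr. Viability was read in the same wells by CellTiter-Glo luminescence after 30 min at room temperature.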

[6] = qHTS assay to identify small molecule agonists or antagonists of the thyroid stimulating hormone receptor (TSHR) signaling pathway - wild type cell line counter screen (AID 1259384; calls by dose curve)
Method in brief: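 Counter screen in untransfected Hek293: compounds (15-point titration, triplicate) plus phosphodiesterase inhibitor Ro20-1724 added after 18 h plating; 30 min RT. Intracellular cAMP via competitive d2/cryptate immunoassay, 1 h incubation.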

[7] = biological target: Thyrotropin receptor (Homo sapiens) (UniProt P16473); assay: qHTS assay to identify small molecule antagonists of the thyroid stimulating hormone receptor (TSHR) signaling pathway (AID 1259385; calls by dose curve; further: nearly all actives have a fitted effect of over 20% in size)
Sequence of Thyrotropin receptor (Homo sapiens) (P16473 whole entry, looked up): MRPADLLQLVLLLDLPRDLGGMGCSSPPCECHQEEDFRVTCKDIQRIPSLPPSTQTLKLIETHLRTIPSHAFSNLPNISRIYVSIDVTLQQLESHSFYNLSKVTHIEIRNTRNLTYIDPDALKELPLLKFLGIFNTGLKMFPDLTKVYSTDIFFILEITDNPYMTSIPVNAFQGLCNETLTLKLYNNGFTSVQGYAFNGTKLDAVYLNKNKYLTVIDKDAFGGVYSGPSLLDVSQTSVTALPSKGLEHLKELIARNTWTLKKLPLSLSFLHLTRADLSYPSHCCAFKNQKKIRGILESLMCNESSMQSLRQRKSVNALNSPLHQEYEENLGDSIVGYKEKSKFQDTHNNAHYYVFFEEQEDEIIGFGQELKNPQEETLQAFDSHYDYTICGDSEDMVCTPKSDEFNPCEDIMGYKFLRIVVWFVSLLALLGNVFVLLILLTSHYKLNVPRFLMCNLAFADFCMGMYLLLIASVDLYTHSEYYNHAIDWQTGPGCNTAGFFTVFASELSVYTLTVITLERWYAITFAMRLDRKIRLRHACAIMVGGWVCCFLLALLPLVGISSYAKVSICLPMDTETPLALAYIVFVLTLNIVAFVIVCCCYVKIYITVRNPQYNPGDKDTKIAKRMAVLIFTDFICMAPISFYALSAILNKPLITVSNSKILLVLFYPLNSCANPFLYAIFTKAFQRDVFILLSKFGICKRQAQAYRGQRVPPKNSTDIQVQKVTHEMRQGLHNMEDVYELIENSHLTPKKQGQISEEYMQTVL
Method in brief: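 Antagonist mode: compound-treated TSHR-expressing HEK293 cells were stimulated with 1.5 ng/mL TSH (final) in presence of Ro20-1724 for 30 min at RT. HTRF cAMP detection after 1 h; each compound tested at 15 concentrations, triplicate.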

[8] = qHTS assay to identify small molecule agonists of the estrogen receptor alpha (ER-alpha) signaling pathway in the presence of an antagonist - cell viability counter screen (AID 1259386);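 further: series mostly up to about 92 µM; cells exposed to compounds for 22 h at 37 °C before the viability read; nearly all actives have a fitted effect of over 30% in size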
Method in brief: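 VM7Luc4E2 cells (endogenous full-length ER-alpha, 4×ERE-luciferase) were held 5 days in phenol red-free medium with 10% charcoal-stripped FBS, plated, then given 10.0nM ICI-182,780 and compounds at 15 concentrations for 22hr at 37C; viability read by CellTiter-Fluor fluorescence.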

[9] = biological target: Progesterone receptor (Homo sapiens) (UniProt P06401); assay: qHTS assay to identify small molecule agonists of the progesterone receptor (PR) signaling pathway (AID 1346784; calls by dose curve; further: nearly all actives have a fitted effect of over 30% in size)
Sequence of Progesterone receptor (Homo sapiens) (P06401 whole entry, looked up): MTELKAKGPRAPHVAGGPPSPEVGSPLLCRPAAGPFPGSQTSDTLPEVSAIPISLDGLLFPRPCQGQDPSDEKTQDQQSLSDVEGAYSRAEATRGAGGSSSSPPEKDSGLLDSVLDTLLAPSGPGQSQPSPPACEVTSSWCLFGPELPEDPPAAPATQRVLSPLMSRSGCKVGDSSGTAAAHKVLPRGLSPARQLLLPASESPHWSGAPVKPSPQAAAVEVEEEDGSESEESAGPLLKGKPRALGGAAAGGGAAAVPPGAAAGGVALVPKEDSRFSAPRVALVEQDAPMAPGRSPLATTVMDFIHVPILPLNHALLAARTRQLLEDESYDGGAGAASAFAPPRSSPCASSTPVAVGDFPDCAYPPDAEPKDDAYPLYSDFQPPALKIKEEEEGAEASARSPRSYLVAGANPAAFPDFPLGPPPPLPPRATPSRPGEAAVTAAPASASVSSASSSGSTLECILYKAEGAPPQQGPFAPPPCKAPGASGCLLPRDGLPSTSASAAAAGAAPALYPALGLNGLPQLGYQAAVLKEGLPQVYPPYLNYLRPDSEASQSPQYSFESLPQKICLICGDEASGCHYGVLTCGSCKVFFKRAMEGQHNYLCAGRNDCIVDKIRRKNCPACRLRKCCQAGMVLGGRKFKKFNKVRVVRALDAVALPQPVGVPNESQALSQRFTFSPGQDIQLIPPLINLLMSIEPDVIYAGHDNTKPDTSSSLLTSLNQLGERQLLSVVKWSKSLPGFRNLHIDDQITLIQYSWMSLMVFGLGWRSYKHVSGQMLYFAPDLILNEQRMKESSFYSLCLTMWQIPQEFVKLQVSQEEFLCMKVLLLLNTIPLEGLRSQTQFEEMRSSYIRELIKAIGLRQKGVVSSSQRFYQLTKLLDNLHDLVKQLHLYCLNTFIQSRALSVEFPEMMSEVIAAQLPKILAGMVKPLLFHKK
Method in brief: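 The screen uses PR-UAS-bla HEK 293T cells in charcoal-stripped serum (2%). Compounds are applied for 16 hr at 37C after a 6 hr pre-incubation, and reporter activity is detected with a FRET beta-lactamase substrate after 2 hr at room temperature.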

[10] = biological target: Progesterone receptor (Homo sapiens) (UniProt P06401); assay: qHTS assay to identify small molecule antagonists of the progesterone receptor (PR) signaling pathway (AID 1346795; active means well fitted inhibition curve with a large enough effect in the signal ratio in the repeat runs, not every such curve was filed as active; the % refers to the signal ratio)
Method in brief: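 After 6 hr plating at 37C in 2% stripped-serum medium, PR-UAS-bla HEK293T cells got compounds, then 1 nM R5020. Sixteen hours later, LiveBLAzer substrate was applied for 2 hr at room temperature and fluorescence was recorded.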

[11] = qHTS assay to identify small molecule antagonists of the progesterone receptor (PR) signaling pathway - cell viability counter screen (AID 1346798); further: series mostly up to about 92 µM; nearly all actives have a fitted effect of over 50% in size
Method in brief: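 Viability was determined by ATP-based luminescence (CellTiter-Glo) in PR-UAS-bla HEK293T cells cultured in 2% charcoal-stripped serum and incubated 16 hr with compounds under R5020 stimulation.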

[12] = qHTS assay to identify small molecule agonists of the progesterone receptor (PR) signaling pathway - cell viability counter screen (AID 1346799; calls by dose curve; further: nearly all actives have a fitted effect of over 45% in size)
Method in brief: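 Viability was scored by ATP luminescence (CellTiter-Glo, 30 min, room temperature) in the same wells used for the reporter readout, after 16 hr compound exposure of PR-UAS-bla HEK293T cells.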

[13] = qHTS assay to identify small molecule agonists of the TGF-beta/Smad signaling pathway - cell viability counter screen (AID 1346829); further: top concentration of the series differs between compounds; nearly all actives have a fitted effect of over 45% in size
Method in brief: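 Here the cytotoxicity of library compounds is measured in SBE-bla HEK 293T cells treated for 5 hr, using CellTiter-Glo added to wells already read for the beta-lactamase reporter.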

[14] = qHTS assay to identify small molecule agonists of the TGF-beta/Smad signaling pathway (AID 1346859; active means well fitted activation curve with a large enough effect in the signal ratio in the repeat runs, not every such curve was filed as active; the % refers to the signal ratio; further: series mostly up to about 77 µM)
Method in brief: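 Dual-wavelength fluorescence (460/530 nm emission) quantified beta-lactamase expression under the Smad binding element in HEK 293T cells following 5 hr compound treatment at 37 C.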

[15] = biological target: Thyrotropin-releasing hormone receptor (Homo sapiens) (UniProt P34981); assay: qHTS assay to identify small molecule antagonists of the thyrotropin-releasing hormone receptor (TRHR) signaling pathway (AID 1346877; active means well fitted inhibition curve with a large enough effect in the repeat runs, not every such curve was filed as active; further: series mostly up to about 51 µM)
Sequence of Thyrotropin-releasing hormone receptor (Homo sapiens) (P34981 whole entry, looked up): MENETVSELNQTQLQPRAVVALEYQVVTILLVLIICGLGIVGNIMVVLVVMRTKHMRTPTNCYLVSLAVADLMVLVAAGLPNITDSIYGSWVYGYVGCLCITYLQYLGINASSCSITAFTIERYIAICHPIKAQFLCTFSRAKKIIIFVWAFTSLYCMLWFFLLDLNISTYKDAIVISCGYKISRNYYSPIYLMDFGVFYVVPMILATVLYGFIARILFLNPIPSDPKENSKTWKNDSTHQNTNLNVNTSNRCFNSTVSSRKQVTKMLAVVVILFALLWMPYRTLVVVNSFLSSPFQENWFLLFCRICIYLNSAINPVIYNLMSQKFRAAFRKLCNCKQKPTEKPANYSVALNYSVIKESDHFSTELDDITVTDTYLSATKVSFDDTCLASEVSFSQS
Method in brief: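 TRHR-expressing HEK293 cells were seeded, cultured 18 h at 37 °C, then loaded with calcium dye for 2 h. Compounds were pre-incubated 5 min at room temperature before 1 nM TRH (final) was added, and kinetic fluorescence was recorded for 3 min.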

[16] = biological target: Thyrotropin-releasing hormone receptor (Homo sapiens) (UniProt P34981); assay: qHTS assay to identify small molecule agonists of the thyrotropin-releasing hormone receptor (TRHR) signaling pathway (AID 1346891; calls by dose curve; further: series mostly up to about 58 µM)
Method in brief: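 Kinetic fluorescence (3 min, 1 s intervals) reported intracellular calcium after compound transfer onto TRHR-Hek293 cells pre-loaded with dye for 2 h at 37 °C.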

[17] = Human pregnane X receptor (PXR) small molecule agonists, qHTS cell viability counter screen (AID 1346977); further: nearly all actives have a fitted effect of over 50% in size
Method in brief: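 HepG2 cells stably carrying the PXR-Luc reporter are cultured with 5% charcoal-stripped FBS and treated with compounds for 24hr. CellTiter-Fluor is added at 23hr and fluorescence is read after 1hr.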

[18] = biological target: Estrogen receptor (Homo sapiens) (UniProt P03372); assay: qHTS assay to identify small molecule agonists of the estrogen receptor alpha (ER-alpha) signaling pathway in the presence of an antagonist (AID 1259383; calls by dose curve; further: top concentration of the series differs between compounds; nearly all actives have a fitted effect of over 15% in size)
Sequence of Estrogen receptor (Homo sapiens) (P03372 whole entry, looked up): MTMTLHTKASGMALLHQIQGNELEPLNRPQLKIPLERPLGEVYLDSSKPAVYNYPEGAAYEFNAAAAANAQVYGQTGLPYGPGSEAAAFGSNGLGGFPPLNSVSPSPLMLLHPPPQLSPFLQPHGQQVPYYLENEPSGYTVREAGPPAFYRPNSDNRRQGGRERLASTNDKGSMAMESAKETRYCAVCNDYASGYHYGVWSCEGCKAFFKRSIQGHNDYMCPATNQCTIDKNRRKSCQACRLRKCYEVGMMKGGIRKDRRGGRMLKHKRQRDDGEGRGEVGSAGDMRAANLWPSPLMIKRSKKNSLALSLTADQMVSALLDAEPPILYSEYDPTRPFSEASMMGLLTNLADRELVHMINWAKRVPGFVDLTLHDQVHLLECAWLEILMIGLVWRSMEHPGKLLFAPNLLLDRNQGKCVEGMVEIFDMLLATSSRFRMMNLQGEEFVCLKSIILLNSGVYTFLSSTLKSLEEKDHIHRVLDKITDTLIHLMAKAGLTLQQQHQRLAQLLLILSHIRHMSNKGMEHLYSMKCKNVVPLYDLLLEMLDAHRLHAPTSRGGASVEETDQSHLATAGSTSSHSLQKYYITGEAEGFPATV
Method in brief: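 VM7Luc4E2 cells (endogenous full-length ER-alpha, 4×ERE-luciferase) were precultured 5 days in phenol red-free medium with 10% charcoal-stripped FBS, given 10.0nM ICI-182,780 (final), then treated with compounds at 15 concentrations for 22hr at 37C; luminescence read with ONE-Glo.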

[19] = qHTS assay to identify small molecule antagonists of the TGF-beta/Smad signaling pathway - cell viability counter screen (AID 1346824); further: nearly all actives have a fitted effect of over 50% in size
Method in brief: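 Cytotoxicity counter-screen run in the same wells as the beta-lactamase Smad reporter read: CellTiter-Glo luminescence after 30 min at room temperature. HEK 293T SBE-bla cells had 5 hr compound exposure at 37 C with TGF-beta1 (0.25 ng/mL stock).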

[20] = biological target: Androgen receptor (Homo sapiens) (UniProt P10275); assay: qHTS assay to identify small molecule agonists of the androgen receptor (AR) signaling pathway in the presence of an antagonist (AID 1259381; calls by dose curve; further: nearly all actives have a fitted effect of over 15% in size)
Sequence of Androgen receptor (Homo sapiens) (P10275 whole entry, looked up): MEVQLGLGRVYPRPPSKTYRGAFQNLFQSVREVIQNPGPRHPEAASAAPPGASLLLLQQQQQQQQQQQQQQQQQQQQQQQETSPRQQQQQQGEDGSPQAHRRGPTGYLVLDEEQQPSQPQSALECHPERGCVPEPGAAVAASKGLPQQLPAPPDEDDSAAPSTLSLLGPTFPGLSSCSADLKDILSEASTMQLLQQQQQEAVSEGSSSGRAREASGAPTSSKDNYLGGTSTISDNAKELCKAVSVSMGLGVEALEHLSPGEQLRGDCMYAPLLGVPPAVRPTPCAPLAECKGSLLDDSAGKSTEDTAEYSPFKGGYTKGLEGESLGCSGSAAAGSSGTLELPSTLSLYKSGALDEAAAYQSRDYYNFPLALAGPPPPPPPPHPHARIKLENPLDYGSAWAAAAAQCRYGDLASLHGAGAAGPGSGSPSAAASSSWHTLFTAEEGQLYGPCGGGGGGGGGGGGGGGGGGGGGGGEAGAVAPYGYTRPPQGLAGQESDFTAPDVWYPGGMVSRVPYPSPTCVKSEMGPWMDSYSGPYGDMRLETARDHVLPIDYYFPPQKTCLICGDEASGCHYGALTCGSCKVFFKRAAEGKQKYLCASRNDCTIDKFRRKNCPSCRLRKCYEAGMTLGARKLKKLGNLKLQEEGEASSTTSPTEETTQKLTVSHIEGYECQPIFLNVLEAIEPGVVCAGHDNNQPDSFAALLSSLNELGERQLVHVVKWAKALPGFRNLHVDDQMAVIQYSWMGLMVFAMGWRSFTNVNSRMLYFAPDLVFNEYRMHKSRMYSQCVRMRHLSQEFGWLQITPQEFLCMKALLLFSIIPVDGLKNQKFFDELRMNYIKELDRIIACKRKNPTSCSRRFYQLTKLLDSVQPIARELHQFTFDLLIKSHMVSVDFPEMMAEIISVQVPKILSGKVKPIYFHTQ
Method in brief: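 MDA-kb2 human breast carcinoma cells carrying an MMTV-luciferase reporter (AR- and GR-responsive) were treated with compounds at 15 concentrations plus 3.0uM final nilutamide for 16hr at 37C without CO2; luminescence was read after ONE-Glo addition.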

Measured: Potency

C=CN1CCCCCC1=O
not listed: [18] | [19] | [20]
inactive: all other assays above

Clc1cc(Cl)cc(Cl)c1
not listed: [5] | [16] | [17] | [20]
inactive: all other assays above

OCCc1ccccn1
not listed: [6] | [7] | [11] | [15] | [18] | [20]
inactive: all other assays above

CN(C)[C@@H]1C(=O)C(C(=O)NCN2CCCC2)=C(O)[C@@]2(O)C(=O)C3=C(O)c4c(O)cccc4[C@@](C)(O)C3C[C@@H]12 (stereo partly drawn)
not listed: [9] | [16] | [18] | [20]
inactive: all other assays above

CC(COc1ccccc1)NN (stereo not drawn)
not listed: [5] | [9] | [15] | [16] | [20]
inactive: all other assays above

CC(C)(C)OC(=O)c1cccc(N)c1
not listed: [9] | [10] | [18] | [20]
inactive: all other assays above

CCN1CCOCC1
not listed: [6] | [7] | [18] | [20]
inactive: all other assays above

C=C(C)C(=O)OCC1CCCO1 (stereo not drawn)
not listed: [6] | [7] | [9] | [16] | [18] | [19] | [20]
inactive: all other assays above

CNCCO
not listed: [4] | [7] | [18] | [20]
inactive: all other assays above

CC(C)NNC(=O)c1ccncc1
not listed: [1] | [2] | [15] | [16] | [18]
inactive: all other assays above

NC(=O)NC1N=C([O][Al])NC1=O (stereo not drawn)
not listed: [1] | [2] | [11] | [13] | [18] | [19]
inactive: all other assays above

CCCC[N+](C)(CCCC)CCCC
not listed: [2] | [7] | [15] | [16] | [17] | [20]
inactive: all other assays above

C1CCC2(CCCCO2)OC1
not listed: [2] | [11] | [20]
inactive: all other assays above

CCCCCCC#CC(=O)OC
not listed: [5] | [6] | [7] | [17] | [18] | [20]
inactive: all other assays above
